The source holds several records for some structures; these can differ, active in one and inactive in another. Calls of active or inactive are those of the source. The calls were made as follows: active = hit-call score of the fitted dose curve at least 0.9, where 1 is the maximum; inactive = score below 0.9.
Key:
[1] = ATG_ISRE_CIS: Attagene CIS-FACTORIAL HepG2 Assay for human Interferon Regulatory Factor 1 (IRF1) binding to an Interferon-Stimulated Response Element (ISRE) (AID 2282948); conditions: HepG2 ISRE cis-reporter (Attagene), mRNA transcription readout; actives raise or lower the signal
Outline: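 Multiplexed mRNA reporter readout in human liver HepG2 cells: cis-element-driven reporters transfected, compound added for 24 h, transcripts amplified, fluorescently labelled and sized by capillary electrophoresis; curve fitting bidirectional against DMSO.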

[2] = ATG_M_32_CIS: Attagene CIS-FACTORIAL HepG2 Assay for M32 Transcription Factor (Internal Marker) (AID 2282949); conditions: HepG2 Attagene cis-factorial M32 reporter, mRNA; actives raise or lower the signal;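 also: background control marker of the multiplexed CIS panel rather than a real target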
Outline: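 HepG2 human liver cells transiently transfected with cis-promoter-driven multiple reporter transcription units, dosed 24 h. Reporter mRNA quantified by RT-PCR, FAM-labelled primer extension, HpaI digest and capillary electrophoresis; bidirectional fit versus DMSO baseline.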

[3] = ATG_M_06_CIS: Attagene CIS-FACTORIAL HepG2 Assay for M06 Transcription Factor (Internal Marker) (AID 2282950); conditions: HepG2 Attagene CIS-FACTORIAL M06 internal marker reporter; actives raise or lower the signal
Outline: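 Terse: HepG2, transient MRTU transfection (FuGene 6), 24 h dosing; total RNA, oligo(dT) RT, PCR, FAM label, HpaI cut, capillary electrophoresis; bidirectional fit vs DMSO baseline; background-control endpoint.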

[4] = target: Hypoxia-inducible factor 1-alpha (Homo sapiens) (UniProt Q16665); assay: ATG_HIF1a_CIS: Attagene CIS-FACTORIAL HepG2 Assay for human Hypoxia Inducible Factor 1 (HIF1A) (AID 2282951); conditions: HepG2 Attagene cis-factorial HIF1a reporter transcription; actives raise or lower the signal
Sequence of Hypoxia-inducible factor 1-alpha (Homo sapiens) (Q16665 whole entry, looked up): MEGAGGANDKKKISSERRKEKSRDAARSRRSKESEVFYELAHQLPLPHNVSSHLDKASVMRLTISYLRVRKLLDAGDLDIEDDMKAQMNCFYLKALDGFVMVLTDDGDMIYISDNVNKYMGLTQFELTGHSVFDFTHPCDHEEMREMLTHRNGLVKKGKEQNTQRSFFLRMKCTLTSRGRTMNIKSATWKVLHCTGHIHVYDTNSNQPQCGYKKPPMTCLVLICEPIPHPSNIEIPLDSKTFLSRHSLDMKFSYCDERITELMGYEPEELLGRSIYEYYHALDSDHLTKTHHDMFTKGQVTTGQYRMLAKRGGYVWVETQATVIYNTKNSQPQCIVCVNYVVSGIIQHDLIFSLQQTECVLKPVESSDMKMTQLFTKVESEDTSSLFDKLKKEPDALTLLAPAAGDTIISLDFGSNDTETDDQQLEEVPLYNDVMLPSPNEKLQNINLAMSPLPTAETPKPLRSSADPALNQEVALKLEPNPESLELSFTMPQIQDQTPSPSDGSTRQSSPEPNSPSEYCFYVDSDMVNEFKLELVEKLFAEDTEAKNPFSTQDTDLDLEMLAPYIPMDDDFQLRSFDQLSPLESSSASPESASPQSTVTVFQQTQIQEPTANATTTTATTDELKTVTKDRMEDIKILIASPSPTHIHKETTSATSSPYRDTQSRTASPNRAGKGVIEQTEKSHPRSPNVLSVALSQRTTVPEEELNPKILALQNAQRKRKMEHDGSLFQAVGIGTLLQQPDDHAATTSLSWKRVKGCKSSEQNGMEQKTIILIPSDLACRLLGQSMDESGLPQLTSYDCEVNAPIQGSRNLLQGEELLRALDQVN
Outline: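 After 24 h chemical exposure of reporter-transfected HepG2 cells, reporter cDNA was PCR-amplified, labelled by 6-FAM primer extension (2 min 95 C, 20 s 68 C, 10 min 72 C), HpaI-cut (2 h, 37 C) and analysed by CE.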

[5] = target: Hepatocyte nuclear factor 6 (Homo sapiens) (UniProt Q9UBC0); assay: ATG_HNF6_CIS: Attagene CIS-FACTORIAL HepG2 Assay for human Hepatocyte Nuclear Factor 6 (HNF6) (AID 2282952); conditions: HepG2 Attagene cis-factorial HNF6 reporter transcription; actives raise or lower the signal
Sequence of Hepatocyte nuclear factor 6 (Homo sapiens) (Q9UBC0 whole entry, looked up, the tested form may be a part): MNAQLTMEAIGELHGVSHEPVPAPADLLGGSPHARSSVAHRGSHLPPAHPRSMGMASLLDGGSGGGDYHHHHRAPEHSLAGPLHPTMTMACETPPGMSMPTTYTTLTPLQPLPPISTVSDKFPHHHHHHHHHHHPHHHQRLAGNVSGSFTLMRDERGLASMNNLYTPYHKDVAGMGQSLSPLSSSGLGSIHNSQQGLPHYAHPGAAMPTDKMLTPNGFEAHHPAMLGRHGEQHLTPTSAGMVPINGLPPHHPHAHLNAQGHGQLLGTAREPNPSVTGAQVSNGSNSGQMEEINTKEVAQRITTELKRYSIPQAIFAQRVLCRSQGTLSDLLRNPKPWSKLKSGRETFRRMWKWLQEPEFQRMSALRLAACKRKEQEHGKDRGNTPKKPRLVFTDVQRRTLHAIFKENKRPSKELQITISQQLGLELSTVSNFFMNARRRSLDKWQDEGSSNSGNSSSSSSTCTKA
Outline: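 Using cis-element reporters in HepG2 liver cells, the assay tracks endogenous factor-driven transcription 24 h post-dosing. Signal comes from 6-FAM-labelled, HpaI-digested RT-PCR fragments, with gain or loss scored against DMSO.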

[6] = ATG_MRE_CIS: Attagene CIS-FACTORIAL HepG2 Assay for human Metal Responsive Element (MRE) (AID 2282954); conditions: HepG2 MRE cis-reporter transcription, Attagene multiplex; actives raise or lower the signal
Outline: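 Measured here is mRNA induction from an MRE cis-element reporter in HepG2 after 24 h, quantified by fluorescence of labelled RT-PCR products on capillary electrophoresis; gain- and loss-of-signal fits use DMSO as baseline.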

[7] = ATG_PBREM_CIS: Attagene CIS-FACTORIAL HepG2 Assay for human Phenobarbital-responsive Enhancer Module (PBREM) (AID 2282955); conditions: HepG2 PBREM cis-reporter, Attagene multiplexed transcription; actives raise or lower the signal
Outline: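 Measures endogenous factor action on a phenobarbital-responsive enhancer module. HepG2 transiently carrying cis reporters, 24 h treatment, mRNA read-out by RT-PCR plus capillary electrophoresis.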

[8] = target: Paired box protein Pax-6 (Homo sapiens) (UniProt P26367); assay: ATG_Pax6_CIS: Attagene CIS-FACTORIAL HepG2 Assay for human Paired Box 6 (PAX6) (AID 2282956); conditions: HepG2 CIS-FACTORIAL PAX6 reporter transcription, RNA readout; actives raise or lower the signal
Sequence of Paired box protein Pax-6 (Homo sapiens) (P26367 whole entry, looked up): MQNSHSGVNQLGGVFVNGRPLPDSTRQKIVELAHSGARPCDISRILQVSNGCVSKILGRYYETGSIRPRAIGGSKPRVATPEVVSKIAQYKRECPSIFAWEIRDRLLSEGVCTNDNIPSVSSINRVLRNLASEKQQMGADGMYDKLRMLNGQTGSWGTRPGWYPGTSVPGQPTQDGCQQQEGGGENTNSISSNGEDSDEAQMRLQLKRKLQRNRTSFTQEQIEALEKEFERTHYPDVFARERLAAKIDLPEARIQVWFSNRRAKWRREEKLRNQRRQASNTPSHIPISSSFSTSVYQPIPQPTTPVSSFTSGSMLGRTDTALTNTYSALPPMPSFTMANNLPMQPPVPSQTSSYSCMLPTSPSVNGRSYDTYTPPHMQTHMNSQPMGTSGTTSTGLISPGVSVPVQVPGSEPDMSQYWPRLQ
Outline: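 Fluorescent RT-PCR products separated by capillary electrophoresis report PAX6-linked promoter mRNA in HepG2 cells 24 h post-dose. Curves fitted bidirectionally, DMSO as negative control.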

[9] = ATG_PXRE_CIS: Attagene CIS-FACTORIAL HepG2 Assay for human Pregnane X Receptor Element (PXRE) (AID 2282957); conditions: HepG2 Attagene CIS-FACTORIAL PXRE reporter, mRNA; actives raise or lower the signal
Outline: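 Using HepG2 transfected with multiple reporter transcription units, endogenous factor-driven transcription was scored as reporter mRNA after 24 h exposure.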

[10] = ATG_RORE_CIS: Attagene CIS-FACTORIAL HepG2 Assay for human RAR-related Orphan Receptor Element (RORE) (AID 2282959); conditions: HepG2 Attagene cis-factorial RORE reporter, mRNA; actives raise or lower the signal
Outline: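 A 24-hour exposure of transfected HepG2 hepatoma cells precedes RNA isolation and reporter RT-PCR. Labeled products are digested with HpaI and resolved by capillary electrophoresis, with gain or loss of signal scored relative to DMSO.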

[11] = ATG_Sox_CIS: Attagene CIS-FACTORIAL HepG2 Assay for human SRY-box transcription factor (SOX) (AID 2282960); conditions: HepG2 Attagene cis-factorial SOX reporter, mRNA; actives raise or lower the signal
Outline: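 HepG2, cis reporter units, 24 h exposure. Reporter mRNA: RT-PCR → FAM labelling → HpaI → CE fluorescence. Bidirectional fit vs DMSO.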

[12] = ATG_SREBP_CIS: Attagene CIS-FACTORIAL HepG2 Assay for human Sterol Regulatory Element Binding (SREBP) (AID 2282962); conditions: HepG2 Attagene cis-factorial SREBP reporter, mRNA; actives raise or lower the signal
Outline: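 Endogenous factor activity is measured in HepG2 through multiplexed reporter units under cis-element control. Following a 24 h incubation, reporter transcripts are reverse-transcribed, PCR-amplified and sized by capillary electrophoresis; activity is fitted in both directions relative to DMSO.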

[13] = target: Signal transducer and activator of transcription 3 (Homo sapiens) (UniProt P40763); assay: ATG_STAT3_CIS: Attagene CIS-FACTORIAL HepG2 Assay for human Signal Transducer and Activator of Transcription 3 (STAT3) (AID 2282963); conditions: HepG2, Attagene cis-factorial STAT3 reporter transcription; actives raise or lower the signal
Sequence of Signal transducer and activator of transcription 3 (Homo sapiens) (P40763 whole entry, looked up, the tested form may be a part): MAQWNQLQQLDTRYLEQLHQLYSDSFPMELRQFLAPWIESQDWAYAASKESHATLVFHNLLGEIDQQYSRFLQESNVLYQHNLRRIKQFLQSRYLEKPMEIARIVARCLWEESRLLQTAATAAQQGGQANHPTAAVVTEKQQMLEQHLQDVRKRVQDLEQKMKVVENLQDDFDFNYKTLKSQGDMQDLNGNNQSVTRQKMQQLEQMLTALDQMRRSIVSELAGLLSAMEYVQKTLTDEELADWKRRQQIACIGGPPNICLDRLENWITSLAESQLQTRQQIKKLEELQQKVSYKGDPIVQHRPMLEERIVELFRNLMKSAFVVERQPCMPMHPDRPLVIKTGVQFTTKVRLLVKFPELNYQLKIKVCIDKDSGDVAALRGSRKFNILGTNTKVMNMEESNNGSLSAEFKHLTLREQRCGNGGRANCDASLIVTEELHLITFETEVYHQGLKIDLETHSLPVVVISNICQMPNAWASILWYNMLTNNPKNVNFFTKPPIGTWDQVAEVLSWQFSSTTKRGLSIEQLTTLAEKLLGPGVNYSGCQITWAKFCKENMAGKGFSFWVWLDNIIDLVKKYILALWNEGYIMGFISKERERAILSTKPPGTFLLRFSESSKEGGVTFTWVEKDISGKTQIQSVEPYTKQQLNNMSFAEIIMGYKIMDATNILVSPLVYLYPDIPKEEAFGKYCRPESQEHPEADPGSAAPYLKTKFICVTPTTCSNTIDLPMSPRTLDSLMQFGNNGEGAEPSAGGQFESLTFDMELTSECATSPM
Outline: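 Fluorescence intensity of 6-FAM-labelled reporter fragments, separated by capillary electrophoresis after RT-PCR, gave the signal. Cells were HepG2 transfected with cis-element reporter units and treated 24 h; fitting was bidirectional relative to DMSO.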

[14] = ATG_TA_CIS: Attagene CIS-FACTORIAL HepG2 Assay for human TA Basal Promoter (AID 2282964); conditions: HepG2 Attagene CIS-factorial TA basal promoter reporter; actives raise or lower the signal
Outline: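 Transfected HepG2, 24 h compound exposure; RNA → RT-PCR → FAM primer extension → HpaI cut → CE fluorescence. Gain/loss-of-signal fitted against DMSO negative control. Background-control readout.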

[15] = ATG_TCF_b_cat_CIS: Attagene CIS-FACTORIAL HepG2 Assay for human T-Cell-Factor with beta-catenin (TCF/b-cat) (AID 2282965); conditions: HepG2 TCF/beta-catenin cis-reporter transcription, actives raise or lower the signal
Outline: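 Cells of the HepG2 line carry transiently transfected reporter units whose promoters respond to endogenous factors. Twenty-four hours post-dosing, reporter mRNA induction is measured by fluorescent RT-PCR and capillary electrophoresis, with DMSO as baseline.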

[16] = ATG_TAL_CIS: Attagene CIS-FACTORIAL HepG2 Assay for human TAL Basal Promoter (AID 2282966); conditions: HepG2 Attagene cis-factorial TAL promoter reporter; actives raise or lower the signal;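 also: background control endpoint measuring basal TAL promoter reporter mRNA not a specific factor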
Outline: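 After 24 hours of chemical exposure, transfected HepG2 cells yielded RNA that was converted to 6-FAM-labelled, HpaI-digested reporter fragments for capillary electrophoresis. Values derive from bidirectional fitting against DMSO controls.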

[17] = ATG_TGFb_CIS: Attagene CIS-FACTORIAL HepG2 Assay for human Transforming Growth Factor (TGF) (AID 2282967); conditions: HepG2 Attagene CIS TGFb reporter, mRNA transcription; actives raise or lower the signal
Outline: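 Readout: fluorescently labeled reporter cDNA fragments resolved by capillary electrophoresis after RT-PCR. Transfected HepG2 cells dosed for 24 h; endogenous TF activity at TGFB1-linked cis element; gain or loss fitted relative to DMSO.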

[18] = target: Transcription factor Sp1 (Homo sapiens) (UniProt P08047); assay: ATG_Sp1_CIS: Attagene CIS-FACTORIAL HepG2 Assay for human Specificity Protein 1 (Sp1) (AID 2282961); conditions: HepG2 Sp1 cis-reporter transcription, actives raise or lower the signal
Sequence of Transcription factor Sp1 (Homo sapiens) (P08047 whole entry, looked up, the tested form may be a part): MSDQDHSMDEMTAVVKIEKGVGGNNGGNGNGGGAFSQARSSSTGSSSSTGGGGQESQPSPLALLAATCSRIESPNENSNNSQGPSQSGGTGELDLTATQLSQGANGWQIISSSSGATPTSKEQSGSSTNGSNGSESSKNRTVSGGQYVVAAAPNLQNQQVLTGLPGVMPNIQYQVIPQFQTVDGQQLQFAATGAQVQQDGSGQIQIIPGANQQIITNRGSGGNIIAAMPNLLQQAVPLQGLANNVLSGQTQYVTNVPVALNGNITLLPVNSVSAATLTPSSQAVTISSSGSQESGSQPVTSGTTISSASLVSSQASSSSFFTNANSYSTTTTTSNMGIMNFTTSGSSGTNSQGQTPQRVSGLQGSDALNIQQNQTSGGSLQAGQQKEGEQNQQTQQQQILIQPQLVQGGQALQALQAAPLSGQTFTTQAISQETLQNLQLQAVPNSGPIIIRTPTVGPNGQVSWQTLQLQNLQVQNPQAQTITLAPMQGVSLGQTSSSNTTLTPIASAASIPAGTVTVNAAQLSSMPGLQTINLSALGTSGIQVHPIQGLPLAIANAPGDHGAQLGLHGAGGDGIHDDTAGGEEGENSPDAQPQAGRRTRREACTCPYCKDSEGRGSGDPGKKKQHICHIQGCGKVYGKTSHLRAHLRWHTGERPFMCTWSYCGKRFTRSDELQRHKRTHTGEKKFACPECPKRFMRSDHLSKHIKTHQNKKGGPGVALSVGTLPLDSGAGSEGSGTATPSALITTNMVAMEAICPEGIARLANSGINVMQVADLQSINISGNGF
Outline: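 Liver-derived HepG2 cells, cis-element reporter library, 24 h treatment; RNA isolated, cDNA amplified with reporter-specific primers, FAM-labeled fragments sized on capillary analyzer. DMSO baseline, bidirectional curve fit.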

[19] = ATG_PPRE_CIS: Attagene CIS-FACTORIAL HepG2 Assay for human Peroxisome Proliferator-activated Response Element (PPRE) (AID 2282958); conditions: HepG2 PPRE cis-element reporter, Attagene transcription factor profiling; actives raise or lower the signal
Outline: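 PPRE activity in HepG2: transient cis-reporter transfection, 24 h compound incubation, reporter mRNA by RT-PCR and CE fluorescence; gain/loss fitted against DMSO.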

Measured: AC50

Nc1ccc(-c2ccccc2)cc1
active: [6] 56.8 µM | [9] 30.1 µM
not listed: [18] | [19]
inactive: all other assays above

OC[P+](CO)(CO)CO
not listed: [8] | [10] | [14] | [16] | [19]
inactive: all other assays above

CCCCCCCCCCCCc1cccc(S(=O)(=O)O)c1
active: [9] 17.9 µM
not listed: [10] | [18] | [19]
inactive: all other assays above

c1csc(-c2ccc(-c3cccs3)s2)c1
active: [1] 3.41 µM | [4] 3.28 µM | [6] 3.99 µM | [7] 2.58 µM | [9] 5.21 µM | [19] 2.09 µM | [17] 6.2 µM
not listed: [10] | [14]
inactive: all other assays above

CCCSP(=S)(OCC)Oc1ccc(SC)cc1 (configuration not stated)
active: [9] 2.92 µM | [17] 100 µM
not listed: [7]
inactive: all other assays above

O=[N+]([O-])c1cc([As](=O)(O)O)ccc1O
not listed: [7]
inactive: all other assays above

N#Cc1ccncc1
not listed: [7] | [19]
inactive: all other assays above

Brc1ccc(Br)cc1
not listed: [19]
inactive: all other assays above

OCCN(CCO)CCO
not listed: [10] | [17] | [18] | [19]
inactive: all other assays above

O=c1[nH]c(=O)n(Cl)c(=O)n1Cl
active: [9] 52.5 µM
inactive: [1] | [2] | [3] | [4] | [5] | [6] | [8] | [9] | [11] | [18] | [12] | [13] | [16] | [17]

C=CCc1ccccc1O
active: [9] 29.3 µM
not listed: [7] | [19]
inactive: all other assays above

CCN(CCO)CCO
active: [9] 27.2 µM
inactive: all other assays above

Cc1cc(Cl)ccc1OCCCC(=O)O
inactive: all assays above

[Cl][Sn]([c]1ccccc1)([c]1ccccc1)[c]1ccccc1
active: [4] 0.252 µM | [5] 1.62 µM | [6] 0.23 µM | [8] 248 nM | [19] 0.0117 µM | [11] 217 nM | [18] 1.66 µM | [14] 251 nM | [16] 1.13 µM
inactive: all other assays above

CC(C)CP(=S)(S)CC(C)C
active: [9] 38.6 µM
not listed: [19]
inactive: all other assays above

From PubChem BioAssay (EPA / NIEHS)
